Laboratory results published in the supplement of paper PMC8728848.
This excerpt belongs to a sample that is enriched for the strongest signals.

Columns and labels:
Test in all cases: glycan array binding signal (z-score within array); higher = stronger binding
Conditions in all cases: glycan notation: IUPAC condensed, linker removed
[1] = molecular target: Fuc(a1-2)[Gal(a1-3)]Gal(b1-4)GlcNAc
Summary of the method: (§1)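 Negative Z-scores can be read as non-binding. The Z-score is calculated within each array and then averaged across arrays of one protein sequence at different concentrations or buffers and across linkers. Arrays, 3228 in all, were curated from the Consortium for Functional Glycomics database and kept only where the protein sequence was available.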

[2] = molecular target: Fuc(a1-2)[GalNAc(a1-4)]Gal(b1-4)GlcNAc
Summary of the method: as §1

[3] = molecular target: Gal(b1-3)GalNAc
Summary of the method: as §1

[4] = molecular target: Gal(b1-3)GalNAc(b1-3)Gal(a1-4)Gal(b1-4)Glc
Summary of the method: as §1

[5] = molecular target: Gal(b1-3)GlcNAc(b1-3)Gal(b1-4)Glc
Summary of the method: as §1

[6] = molecular target: Gal(b1-4)Glc6S
Summary of the method: as §1

[7] = molecular target: Gal(b1-4)GlcNAc(b1-3)Gal(b1-4)Glc
Summary of the method: as §1

[8] = molecular target: Gal3S(b1-4)Glc
Summary of the method: as §1

[9] = molecular target: Gal3S6S(b1-4)GlcNAc6S
Summary of the method: as §1

[10] = molecular target: GalNAc(a1-3)Gal
Summary of the method: as §1

[11] = molecular target: Glc(a1-6)Glc(a1-6)Glc
Summary of the method: as §1

[12] = molecular target: GlcNAc(b1-2)Gal(b1-3)GalNAc
Summary of the method: as §1

[13] = molecular target: Man(a1-2)Man(a1-2)Man(a1-6)[Man(a1-3)]Man
Summary of the method: as §1

[14] = molecular target: Man(a1-2)Man(a1-3)[Man(a1-2)Man(a1-6)]Man(a1-6)[Man(a1-2)Man(a1-2)Man(a1-3)]Man(b1-4)GlcNAc(b1-4)GlcNAc
Summary of the method: as §1

[15] = molecular target: Man(a1-3)[Man(a1-6)]Man
Summary of the method: as §1

[16] = molecular target: Neu5Ac(a2-3)Gal(b1-3)GlcNAc
Summary of the method: as §1

[17] = molecular target: Neu5Ac(a2-3)Gal(b1-4)Glc
Summary of the method: as §1

[18] = molecular target: Neu5Ac(a2-3)Gal(b1-4)GlcNAc6S
Summary of the method: as §1

[19] = molecular target: Neu5Ac(a2-6)Gal(b1-4)GlcNAc(b1-3)Gal(b1-4)GlcNAc
Summary of the method: as §1

[20] = molecular target: Neu5Ac(a2-6)GalNAc
Summary of the method: as §1

B1: DCAL1 (Homo sapiens), Q8IZS7 (protein)
chain: MVSNFFHVIQVFEKSATLISKTEHIGFVIYSWRKSTTHLGSRRKFAISIYLSEVSLQKYDCPFSGTSFVVFSLFLICAMAGDVVYADIKTVRTSPLELAFPLQRSVSFNFSTVHKSCPAKDWKVHKGKCYWIAETKKSWNKSQNDCAINNSYLMVIQDITAMVRFNI
glycan array binding signal (z-score) [1]: -0.172 | glycan array binding signal (z-score) [2]: -0.139 | glycan array binding signal (z-score) [3]: -0.214 | glycan array binding signal (z-score) [4]: -0.25 | glycan array binding signal (z-score) [5]: -0.181 | glycan array binding signal (z-score) [6]: -0.212 | glycan array binding signal (z-score) [7]: 1.75 | glycan array binding signal (z-score) [8]: -0.249 | glycan array binding signal (z-score) [9]: 1.34 | glycan array binding signal (z-score) [10]: -0.202 | glycan array binding signal (z-score) [11]: -0.234 | glycan array binding signal (z-score) [12]: -0.121 | glycan array binding signal (z-score) [13]: -0.251 | glycan array binding signal (z-score) [14]: 5.03 | glycan array binding signal (z-score) [15]: -0.223 | glycan array binding signal (z-score) [16]: -0.253 | glycan array binding signal (z-score) [17]: -0.211 | glycan array binding signal (z-score) [18]: -0.184 | glycan array binding signal (z-score) [19]: -0.203 | glycan array binding signal (z-score) [20]: 0.533
